Our source for the Inhibition values is ChEMBL document CHEMBL1157539, “Thousands of chemical starting points for antimalarial lead identification” (Nature, 2010).

Holding throughout (type): functional
The test system of assay [1] is Plasmodium falciparum. In words: GSK_TCMDC: Inhibition of Plasmodium falciparum 3D7 in whole red blood cells, using parasite LDH activity as an index of growth. Test compounds present at 2uM.
The subject of assay [2] is Plasmodium falciparum. In words: GSK_TCMDC: Inhibition of Plasmodium falciparum Dd2 in whole red blood cells, using parasite LDH activity as an index of growth. Test compounds present at 2uM.
In assay [3] the test system is HepG2. In words: GSK_TCMDC: Percent inhibition of human HepG2 cell line. Test compounds present at 10uM.

Usually Inhibition stands for the change of the read-out against control, counted positive when it falls. Lower therefore signals a weak effect. With `COc1ccc2nccc(CCC3(O)CCC(NCc4cc5c(cc4F)SCC(=O)N5)CC3)c2c1` (stereo not given), the figures for the Inhibition in assay [1], in assay [2] and in assay [3] were 87%, 48% and 9%, respectively.

Consider `CC(NC(C)c1cccc(Cl)c1)C(=O)Nc1cc(C(F)(F)F)ccc1N1CCOCC1` (stereo not given), for which the Inhibition in assay [1] stood at 89%; in assay [2], 33%; in assay [3], 30%.

Turning to `CC(C)C(NC(=O)c1c(F)cccc1F)C(=O)Nc1ccc(Cc2nc3ccccc3s2)cc1` (stereo not given), the Inhibition turned out to be 86% in assay [1], 55% in assay [2] and 0% in assay [3].

Consider `Cc1ccccc1Nc1nc(NCCc2ccccc2)nc2ccccc12`, for which the Inhibition is 82% in assay [1], 18% in assay [2] and 32% in assay [3].

Consider `COC(=O)/C=C/c1ccc(CCC(C)NCC(O)c2cccc(Cl)c2)cc1` (stereo not given), for which the Inhibition in assay [1] stood at 94%; in assay [2] it was 77%; in assay [3], 5%.

For the molecule `CN(C)CCNC(=O)c1csc(Nc2ccc(Cl)c(Cl)c2)n1`, the Inhibition in assay [1] amounted to 100%; in assay [2], 100%; in assay [3] it was 4%.

`COc1ccc(CN(C)CCCc2ccc(NC(=O)c3cc4ccccc4[nH]3)cc2)cc1OC.O=C(O)/C=C/C(=O)O`: the results for the Inhibition in assay [1], in assay [2] and in assay [3] were 97%, 31% and 39%, respectively.

As to `Nc1cc(/C=C/c2ccc([N+](=O)[O-])o2)nc2ccccc12`, the values for the Inhibition in assay [1], in assay [2] and in assay [3] were 93%, 81% and 100%, respectively.

As to `CCCOc1c(CCNCCCCNCCc2ccc3ccccc3c2OCCC)ccc2ccccc12.CS(=O)(=O)O`, the Inhibition came out at 100% in assay [1], 78% in assay [2] and 100% in assay [3].

For the molecule `O=C(Nc1ccc(Cn2ncc(N3CCCNCC3)c(Cl)c2=O)cc1)Nc1cccc(C(F)(F)F)c1.O=C(O)C(F)(F)F`, the Inhibition is given as 100% in assay [1], 30% in assay [2] and 20% in assay [3].

For the molecule `O=C(Nc1cccc(-c2cc3ccccc3[nH]2)c1)C1CCN(Cc2ccccc2O)CC1`, the figures for the Inhibition in assay [1], in assay [2] and in assay [3] were 95%, 25% and 34%, respectively.

In the case of `CCCN1CCCN(Cc2cccc(NC(=O)c3ccc(-c4ccccc4)cc3)c2)CC1.O=C(O)C(F)(F)F`, the figures for the Inhibition in assay [1], in assay [2] and in assay [3] were 92%, 15% and 34%, respectively.

In the case of `O=C(NCCN1CCCCC1)c1ccc(CNC(=O)c2ccc(O)c(-c3cccc(C(F)(F)F)c3)c2)cc1`, the Inhibition in assay [1] was 94%; in assay [2] it was 47%; in assay [3], 3%.

For `O=C(CCC1CCCCC1)NCCNc1cccc2ccccc12`, the values for the Inhibition in assay [1], in assay [2] and in assay [3] were 90%, 57% and 7%, respectively.

As to `COc1ccc(-c2ccc(NC(=O)c3cccc(Cl)c3)cc2)cc1CN1CCN(C)CC1.O=C(O)C(F)(F)F`, the figures for the Inhibition in assay [1], in assay [2] and in assay [3] were 90%, 33% and 42%, respectively.

`Cc1ccc(F)c(CN2CCC(N3CC(c4ccccc4)(c4ccccc4)OC3=O)CC2)c1Cl`: the Inhibition in assay [1] is given as 95%; in assay [2] it was 89%; in assay [3] it was 11%.

As to `CCCOc1ccc(C(F)(F)F)cc1NC(=O)c1nc2nc(C)cc(C)n2n1`, the Inhibition in assay [1] turned out to be 90%; in assay [2] it was 88%; in assay [3] it was 7%.

Turning to `COc1ccccc1-c1csc(C(=O)NCC2CCN(Cc3ccc(C(C)(C)C)cc3)C2)c1.O=C(O)C(F)(F)F` (stereo not given), the Inhibition in assay [1] is listed as 93%; in assay [2], 11%; in assay [3] it was 29%.

Consider `O=C(NCCN1CCCC1)c1ccc(-c2ccc(-c3nc4ccccc4[nH]3)s2)cc1`, for which the Inhibition in assay [1] amounted to 92%; in assay [2], 3%; in assay [3], 22%.

For `CCCCCCN1CCC(NCc2ccc(OCCN3CCCC3)cc2)CC1.O=C(O)C(F)(F)F`, the results for the Inhibition in assay [1], in assay [2] and in assay [3] were 100%, 93% and 23%, respectively.

Turning to `O=C(Nc1cccc(-c2cccc(-c3nc4cc(C(F)(F)F)ccc4[nH]3)c2)c1)c1csnn1`, the Inhibition in assay [1] was 99%; in assay [2] it was 37%; in assay [3], 45%.

As for `Cc1c(CCNC(=O)CCCN2CC(C)CC(C)C2)c2ccccc2n1C.Cl` (stereo not given), the Inhibition was 87% in assay [1], 100% in assay [2] and 8% in assay [3].

On to `CN1CCN(CC(=O)Nc2ccc(-c3ccc(-c4nc5cc(C(F)(F)F)ccc5[nH]4)s3)cc2)CC1`, for which the figures for the Inhibition in assay [1], in assay [2] and in assay [3] were 100%, 73% and 84%, respectively.

Take `FC(F)(F)c1ccc2[nH]c(-c3cccc(-c4cccc(CNCCN5CCNCC5)c4)c3)nc2c1.O=C(O)C(F)(F)F`: the results for the Inhibition in assay [1], in assay [2] and in assay [3] were 92%, 18% and 29%, respectively.

Take `CCC(C)OC(=O)C1=C(C)NC2=C(C(=O)CC(c3ccc(OC)c(OC)c3)C2)C1c1cccc(O)c1` (stereo not given): the Inhibition in assay [1] is 100%; in assay [2] it was 98%; in assay [3] it was 0%.

Take `CC(C)OC(=O)c1ccc(NC(=O)N[C@@H](Cc2ccc(O)cc2)C(=O)NC2CC3CCC(C2)N3Cc2ccccc2)cc1.O=C(O)C(F)(F)F` (stereo not given in full): the results for the Inhibition in assay [1], in assay [2] and in assay [3] were 92%, 19% and 0%, respectively.

With `Cc1noc(C)c1-c1cccc(CNCc2cccc(-c3cccc(-c4nc5ccccc5[nH]4)c3)c2)c1.O=C(O)C(F)(F)F`, the results for the Inhibition in assay [1], in assay [2] and in assay [3] were 100%, 54% and 22%, respectively.

Consider `Br.CCCN(CCCCCCNCCc1ccc(Cl)cc1)CCc1ccc(O)c(O)c1`, for which the Inhibition in assay [1] was 91%; in assay [2], 11%; in assay [3], 26%.

As for `CCCC(CNCc1cccc(OCC)c1)CNc1cc(=O)c2ccccc2[nH]1` (stereo not given), the Inhibition in assay [1] was found to be 100%; in assay [2], 97%; in assay [3], 0%.

For the molecule `Cc1nn(CC(C)C)c2sc(C(=O)Nc3nc(-c4ccccn4)cs3)cc12`, the Inhibition in assay [1] came to 96%; in assay [2], 67%; in assay [3] it was 29%.
